These results are taken from ChEMBL document CHEMBL1961873, “Compounds: GSK PKIS; Assays: Nanosyn kinase panel” (2012).

In experiment [1] the target is Serine/threonine-protein kinase MARK2 (Homo sapiens) (UniProt Q7KZI7). To be noted: at 1 µM.
The target in experiment [2] is PAS domain-containing serine/threonine-protein kinase (Homo sapiens) (UniProt Q96RG2). To be noted: at 0.1 µM.
For experiment [3] the target is unchanged. The settings on record: at 1 µM.
In experiment [4] the target is Phosphorylase b kinase gamma catalytic chain, skeletal muscle/heart isoform (Homo sapiens) (UniProt Q16816). To be noted: at 0.1 µM.
Experiment [5] has the same target. To be noted: at 1 µM.
In experiment [6] the target is T1, Phosphorylase b kinase gamma catalytic chain, liver/testis isoform (Homo sapiens) (UniProt P15735).
T1 sequence (whole entry): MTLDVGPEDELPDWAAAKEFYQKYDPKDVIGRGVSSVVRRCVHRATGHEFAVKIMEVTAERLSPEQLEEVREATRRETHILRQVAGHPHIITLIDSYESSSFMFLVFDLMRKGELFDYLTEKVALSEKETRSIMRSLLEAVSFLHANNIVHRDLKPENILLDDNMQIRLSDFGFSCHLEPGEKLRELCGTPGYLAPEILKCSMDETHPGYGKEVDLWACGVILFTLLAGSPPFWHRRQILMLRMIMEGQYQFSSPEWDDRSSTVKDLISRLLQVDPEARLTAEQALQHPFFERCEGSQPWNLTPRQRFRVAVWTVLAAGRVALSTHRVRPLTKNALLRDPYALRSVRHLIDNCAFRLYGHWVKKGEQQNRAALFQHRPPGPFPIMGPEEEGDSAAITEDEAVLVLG
The settings on record: at 0.1 µM.

Experiment [7] has as its target T1, Phosphorylase b kinase gamma catalytic chain, liver/testis isoform (Homo sapiens). To be noted: at 1 µM.
Experiment [8] concerns the target Serine/threonine-protein kinase pim-1 (Homo sapiens) (UniProt P11309). To be noted: at 0.1 µM.
For experiment [9] the target is unchanged. To be noted: at 1 µM.
Experiment [10] concerns the target Serine/threonine-protein kinase pim-2 (Homo sapiens) (UniProt Q9P1W9). To be noted: at 0.1 µM.
The target is the same in experiment [11]. To be noted: at 1 µM.
The target in experiment [12] is Serine/threonine-protein kinase pim-3 (Homo sapiens) (UniProt Q86V86). The settings on record: at 0.1 µM.
The target is the same in experiment [13]. The settings on record: at 1 µM.
For experiment [14], the target named is T2, MAP kinase-activated protein kinase 5 (Homo sapiens) (UniProt Q8IW41).
T2 sequence (whole entry): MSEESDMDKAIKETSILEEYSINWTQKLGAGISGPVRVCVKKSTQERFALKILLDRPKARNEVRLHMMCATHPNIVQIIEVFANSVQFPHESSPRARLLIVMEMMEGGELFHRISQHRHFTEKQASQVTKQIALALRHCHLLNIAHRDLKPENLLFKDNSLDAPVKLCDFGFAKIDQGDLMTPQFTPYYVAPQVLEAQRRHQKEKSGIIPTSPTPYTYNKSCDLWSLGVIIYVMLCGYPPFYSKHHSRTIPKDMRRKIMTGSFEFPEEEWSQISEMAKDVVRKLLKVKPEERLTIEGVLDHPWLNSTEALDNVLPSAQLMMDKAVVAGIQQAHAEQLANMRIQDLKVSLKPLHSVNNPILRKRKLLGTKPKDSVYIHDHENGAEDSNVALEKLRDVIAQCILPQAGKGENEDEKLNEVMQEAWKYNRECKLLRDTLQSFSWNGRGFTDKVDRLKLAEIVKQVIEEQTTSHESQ
The settings on record: at 0.1 µM.

In experiment [15] the target is T2, MAP kinase-activated protein kinase 5 (Homo sapiens). To be noted: at 1 µM.
Experiment [16] concerns the target Serine/threonine-protein kinase SIK1 (Homo sapiens) (UniProt P57059). To be noted: at 0.1 µM.
Experiment [17] has the same target. To be noted: at 1 µM.
In experiment [18] the target is Serine/threonine-protein kinase SIK2 (Homo sapiens) (UniProt Q9H0K1). To be noted: at 0.1 µM.
Experiment [19] has the same target. To be noted: at 1 µM.
Experiment [20] concerns the target T3, Serine/threonine-protein kinase TBK1 (Homo sapiens) (UniProt Q9UHD2).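 Note: values are the mean TBK1 inhibition, taken from the GSK PKIS screening data.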
T3 sequence (whole entry): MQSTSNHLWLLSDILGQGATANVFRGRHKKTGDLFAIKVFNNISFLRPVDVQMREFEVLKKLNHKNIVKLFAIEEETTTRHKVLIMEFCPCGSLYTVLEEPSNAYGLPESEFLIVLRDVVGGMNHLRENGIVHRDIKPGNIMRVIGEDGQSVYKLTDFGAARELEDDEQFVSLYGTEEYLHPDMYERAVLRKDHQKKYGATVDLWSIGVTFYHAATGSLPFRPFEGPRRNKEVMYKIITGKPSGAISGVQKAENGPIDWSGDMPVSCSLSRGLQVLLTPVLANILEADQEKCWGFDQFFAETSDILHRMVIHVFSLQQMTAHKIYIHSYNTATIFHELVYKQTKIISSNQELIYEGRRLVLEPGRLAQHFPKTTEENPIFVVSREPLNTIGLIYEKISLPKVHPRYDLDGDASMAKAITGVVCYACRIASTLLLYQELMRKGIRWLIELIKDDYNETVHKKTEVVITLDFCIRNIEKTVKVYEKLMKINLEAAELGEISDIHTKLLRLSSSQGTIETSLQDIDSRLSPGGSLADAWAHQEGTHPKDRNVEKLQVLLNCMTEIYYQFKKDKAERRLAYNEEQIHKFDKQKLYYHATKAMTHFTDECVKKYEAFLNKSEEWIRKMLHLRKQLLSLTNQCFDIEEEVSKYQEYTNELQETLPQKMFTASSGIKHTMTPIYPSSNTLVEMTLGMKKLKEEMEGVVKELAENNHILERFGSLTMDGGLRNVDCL
To be noted: at 0.1 µM.

Sequence of Phosphorylase b kinase gamma catalytic chain, skeletal muscle/heart isoform (Homo sapiens) (Q16816 whole entry, looked up, canonical isoform): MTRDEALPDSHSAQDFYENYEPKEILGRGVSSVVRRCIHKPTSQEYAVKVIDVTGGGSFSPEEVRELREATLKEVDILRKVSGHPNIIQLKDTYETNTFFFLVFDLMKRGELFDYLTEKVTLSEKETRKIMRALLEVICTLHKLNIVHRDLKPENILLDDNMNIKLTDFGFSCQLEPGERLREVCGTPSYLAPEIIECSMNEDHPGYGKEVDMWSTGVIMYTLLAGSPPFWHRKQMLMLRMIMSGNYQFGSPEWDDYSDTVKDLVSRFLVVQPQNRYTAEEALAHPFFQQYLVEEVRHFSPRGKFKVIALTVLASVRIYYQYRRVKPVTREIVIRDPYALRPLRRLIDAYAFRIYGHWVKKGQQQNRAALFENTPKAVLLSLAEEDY
Sequence of Serine/threonine-protein kinase SIK2 (Homo sapiens) (Q9H0K1 whole entry, looked up): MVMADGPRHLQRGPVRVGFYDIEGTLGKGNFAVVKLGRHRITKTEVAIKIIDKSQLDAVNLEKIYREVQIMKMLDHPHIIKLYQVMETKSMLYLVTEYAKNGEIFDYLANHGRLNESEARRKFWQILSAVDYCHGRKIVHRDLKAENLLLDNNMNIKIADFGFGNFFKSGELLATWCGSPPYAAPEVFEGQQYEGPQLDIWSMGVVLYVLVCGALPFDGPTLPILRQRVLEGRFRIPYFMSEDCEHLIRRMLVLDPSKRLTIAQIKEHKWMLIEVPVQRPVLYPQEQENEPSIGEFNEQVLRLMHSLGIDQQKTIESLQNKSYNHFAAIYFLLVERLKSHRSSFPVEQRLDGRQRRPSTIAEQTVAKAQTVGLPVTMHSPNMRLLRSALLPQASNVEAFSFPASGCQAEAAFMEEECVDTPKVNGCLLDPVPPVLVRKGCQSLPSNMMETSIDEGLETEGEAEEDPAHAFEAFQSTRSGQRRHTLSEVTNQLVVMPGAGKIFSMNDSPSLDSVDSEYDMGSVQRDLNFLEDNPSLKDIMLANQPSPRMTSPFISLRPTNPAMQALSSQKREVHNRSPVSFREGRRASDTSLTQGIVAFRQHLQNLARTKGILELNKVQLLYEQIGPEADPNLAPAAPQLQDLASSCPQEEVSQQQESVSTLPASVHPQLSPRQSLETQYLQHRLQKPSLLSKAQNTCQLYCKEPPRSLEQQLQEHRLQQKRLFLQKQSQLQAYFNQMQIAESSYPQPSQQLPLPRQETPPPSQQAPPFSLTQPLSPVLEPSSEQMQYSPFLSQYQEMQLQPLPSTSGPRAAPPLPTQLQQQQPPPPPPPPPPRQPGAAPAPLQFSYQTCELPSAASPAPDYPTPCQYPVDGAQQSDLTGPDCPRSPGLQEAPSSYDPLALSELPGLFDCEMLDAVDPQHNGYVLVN
Sequence of Serine/threonine-protein kinase pim-2 (Homo sapiens) (Q9P1W9 whole entry, looked up): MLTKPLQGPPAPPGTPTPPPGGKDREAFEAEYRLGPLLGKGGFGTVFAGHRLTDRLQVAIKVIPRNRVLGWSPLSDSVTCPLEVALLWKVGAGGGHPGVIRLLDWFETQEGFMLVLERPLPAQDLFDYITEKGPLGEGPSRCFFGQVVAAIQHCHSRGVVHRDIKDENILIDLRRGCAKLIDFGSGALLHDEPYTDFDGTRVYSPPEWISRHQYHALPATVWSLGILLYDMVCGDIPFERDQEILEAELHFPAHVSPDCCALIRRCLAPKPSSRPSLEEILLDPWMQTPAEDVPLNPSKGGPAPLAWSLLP
Sequence of Serine/threonine-protein kinase MARK2 (Homo sapiens) (Q7KZI7 whole entry, the tested form may be a part): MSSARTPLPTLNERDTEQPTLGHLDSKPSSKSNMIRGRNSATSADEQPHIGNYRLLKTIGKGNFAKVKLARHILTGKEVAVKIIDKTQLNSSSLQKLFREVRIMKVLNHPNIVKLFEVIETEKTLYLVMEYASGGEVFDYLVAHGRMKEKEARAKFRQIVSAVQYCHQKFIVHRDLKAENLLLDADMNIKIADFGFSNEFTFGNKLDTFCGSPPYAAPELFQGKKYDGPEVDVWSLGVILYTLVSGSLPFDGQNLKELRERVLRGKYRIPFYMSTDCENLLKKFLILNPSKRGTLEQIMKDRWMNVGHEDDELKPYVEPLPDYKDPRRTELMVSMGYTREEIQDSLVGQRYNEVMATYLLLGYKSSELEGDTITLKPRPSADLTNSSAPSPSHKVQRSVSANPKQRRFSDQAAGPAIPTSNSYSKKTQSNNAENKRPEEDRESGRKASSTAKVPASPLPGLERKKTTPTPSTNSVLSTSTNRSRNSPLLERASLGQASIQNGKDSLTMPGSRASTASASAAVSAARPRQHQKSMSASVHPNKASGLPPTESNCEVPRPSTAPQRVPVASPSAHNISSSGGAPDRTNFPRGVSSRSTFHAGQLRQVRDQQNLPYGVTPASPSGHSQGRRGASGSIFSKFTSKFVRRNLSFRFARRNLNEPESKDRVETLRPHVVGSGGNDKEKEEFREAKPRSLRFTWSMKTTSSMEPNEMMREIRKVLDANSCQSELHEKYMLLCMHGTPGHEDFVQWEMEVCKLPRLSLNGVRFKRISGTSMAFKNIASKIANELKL
Sequence of PAS domain-containing serine/threonine-protein kinase (Homo sapiens) (Q96RG2 whole entry, the tested form may be a part): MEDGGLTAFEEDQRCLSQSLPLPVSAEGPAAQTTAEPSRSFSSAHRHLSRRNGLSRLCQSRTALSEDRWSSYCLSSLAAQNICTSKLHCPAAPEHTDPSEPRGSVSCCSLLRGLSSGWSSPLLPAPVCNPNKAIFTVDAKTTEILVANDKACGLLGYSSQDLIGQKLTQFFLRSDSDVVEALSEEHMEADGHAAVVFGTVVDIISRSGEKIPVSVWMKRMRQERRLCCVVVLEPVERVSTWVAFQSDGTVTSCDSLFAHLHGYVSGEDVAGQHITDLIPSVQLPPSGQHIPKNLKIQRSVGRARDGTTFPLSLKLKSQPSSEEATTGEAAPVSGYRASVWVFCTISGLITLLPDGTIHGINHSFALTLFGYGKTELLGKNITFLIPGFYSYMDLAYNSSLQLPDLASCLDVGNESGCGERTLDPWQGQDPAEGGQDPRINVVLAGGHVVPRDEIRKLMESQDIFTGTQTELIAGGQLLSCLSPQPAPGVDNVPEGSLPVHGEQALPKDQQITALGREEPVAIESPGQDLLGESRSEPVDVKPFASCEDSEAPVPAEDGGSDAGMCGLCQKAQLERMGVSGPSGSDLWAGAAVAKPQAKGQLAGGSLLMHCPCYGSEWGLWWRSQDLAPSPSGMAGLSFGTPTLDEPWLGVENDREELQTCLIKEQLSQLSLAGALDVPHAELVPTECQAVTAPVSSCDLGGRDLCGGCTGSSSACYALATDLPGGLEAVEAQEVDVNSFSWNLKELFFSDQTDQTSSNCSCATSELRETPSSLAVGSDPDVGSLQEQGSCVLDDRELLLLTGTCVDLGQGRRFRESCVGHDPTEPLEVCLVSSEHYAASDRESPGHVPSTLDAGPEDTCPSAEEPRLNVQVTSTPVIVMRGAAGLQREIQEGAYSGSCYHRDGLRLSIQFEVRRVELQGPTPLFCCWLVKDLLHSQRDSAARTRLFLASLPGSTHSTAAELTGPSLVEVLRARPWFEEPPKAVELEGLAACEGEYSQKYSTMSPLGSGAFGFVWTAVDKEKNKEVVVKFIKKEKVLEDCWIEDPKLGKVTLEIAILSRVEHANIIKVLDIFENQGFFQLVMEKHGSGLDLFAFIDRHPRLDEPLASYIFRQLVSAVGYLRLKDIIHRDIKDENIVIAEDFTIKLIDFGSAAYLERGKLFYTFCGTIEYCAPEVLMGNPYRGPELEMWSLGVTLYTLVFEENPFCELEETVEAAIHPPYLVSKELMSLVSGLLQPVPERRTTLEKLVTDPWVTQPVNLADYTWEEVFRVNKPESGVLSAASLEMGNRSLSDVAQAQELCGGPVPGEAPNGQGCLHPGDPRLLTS
Sequence of Serine/threonine-protein kinase pim-1 (Homo sapiens) (P11309 whole entry, looked up): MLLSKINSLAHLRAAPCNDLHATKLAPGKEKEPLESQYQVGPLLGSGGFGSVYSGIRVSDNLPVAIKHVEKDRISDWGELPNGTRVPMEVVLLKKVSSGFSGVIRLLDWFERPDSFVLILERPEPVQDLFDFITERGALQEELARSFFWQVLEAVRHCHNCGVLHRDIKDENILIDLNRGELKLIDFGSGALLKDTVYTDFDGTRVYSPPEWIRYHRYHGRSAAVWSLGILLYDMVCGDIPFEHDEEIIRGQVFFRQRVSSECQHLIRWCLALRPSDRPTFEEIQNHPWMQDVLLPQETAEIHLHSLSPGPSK

As a reminder, the inhibition is the change of the read-out against control, counted positive when it falls. In the case of `CCn1c(-c2nonc2N)nc2c(C#CC(C)(C)O)nc(OCCNC)cc21`, the inhibition in experiment [1] was 10.6%; in [2], -1.05%; in [3] it was 0.6%; in [4] it was 1.42%; in experiment [5], 4.25%; in experiment [6] it was 3.52%. The inhibition in experiment [7] is 4.33%; in experiment [8] it was 1.82%; in [9], 4.29%; in experiment [10], -0.54%; in [11] it was 1.04%; in experiment [12], 0.16%. For the same compound, the inhibition came to 3.51% in [13]; 1.21% in experiment [14]; 1.03% in experiment [15]; 6.97% in experiment [16]; 10.6% in experiment [17]; 3.14% in [18]. Moreover, the inhibition worked out at 9.54% in [19] and 3.53% in experiment [20].

In the case of `COc1cc2ncnc(Nc3ccc4c(cnn4Cc4ccccc4)c3)c2cc1OC`, the inhibition was 3.96% in experiment [1]; 0.55% in [2]; -0.09% in experiment [3]; 3.79% in [4]; 8.41% in experiment [5]; 2.67% in experiment [6]. The inhibition was 2.41% in [7]; 0.14% in experiment [8]; 1.19% in experiment [9]; 0.05% in experiment [10]; 2.31% in experiment [11]; -0.75% in experiment [12]. The inhibition stood at 1.06% in experiment [13]; 0.57% in [14]; 0.85% in [15]; 4.47% in [16]; 5.69% in experiment [17]; 4.37% in experiment [18]. The inhibition in experiment [19] is 3.7%; in experiment [20], 0.22%.

As for `NS(=O)(=O)c1cccc(-c2cc3ccncc3cc2OCc2ccccc2)c1`, the inhibition in experiment [1] was 4.78%; in [2] it was 0.61%; in experiment [3], -0.76%; in experiment [4] it was 4.05%; in experiment [5], 7.24%; in [6] it was 4.91%. Also, the inhibition is 3.55% in [7]; 1.01% in [8]; 0.91% in experiment [9]; 0.27% in [10]; 0.25% in experiment [11]; -1.15% in experiment [12]. Further, the inhibition in experiment [13] is -3.18%; in experiment [14] it was 1.74%; in [15] it was 0.61%; in experiment [16], 0.44%; in experiment [17] it was 5.64%; in experiment [18], 1.16%. In addition, the inhibition in [19] was determined as 3.39%; in [20], 2.28%.

`c1ccc(Cc2nc3ccc(Nc4ncnc5ccccc45)cc3[nH]2)cc1`: the inhibition in experiment [1] is 2.19%; in [2] it was 0.03%; in experiment [3], 0.27%; in [4], 2.35%; in experiment [5] it was 4.75%; in experiment [6] it was 3.39%. Further, the inhibition in experiment [7] is 4.89%; in experiment [8], 0.17%; in experiment [9], 0.7%; in experiment [10] it was -0.72%; in [11], 0.02%; in [12] it was 0.69%. Further, the inhibition in [13] amounted to 3.67%; in experiment [14] it was 1.42%; in experiment [15], 1.52%; in [16], 3.13%; in experiment [17], 5.43%; in [18], 2.47%. Further, the inhibition was determined as 7.91% in experiment [19] and 3.57% in experiment [20].

Take `OCc1ccc(-c2nc(-c3ccccn3)c(-c3ccc4c(c3)OCO4)[nH]2)cc1`: the inhibition was 2.05% in [1]; 0.83% in experiment [2]; -1.14% in experiment [3]; 2.77% in experiment [4]; -6% in experiment [5]; 5.91% in [6]. The inhibition was 2.21% in experiment [7]; 0.78% in experiment [8]; 0.98% in experiment [9]; 0.72% in experiment [10]; 1.41% in experiment [11]; -1.14% in experiment [12]. Also, the inhibition was -3.44% in experiment [13]; 1.17% in [14]; -0.12% in experiment [15]; 9% in [16]; 5.84% in experiment [17]; 8.76% in experiment [18]. Also, the inhibition in experiment [19] amounted to 7.48%; in experiment [20], 2.36%.

`Nc1nccc(C#Cc2cncnc2Nc2ccc(OCc3cccc(F)c3)c(Cl)c2)n1`: the inhibition in [1] was 8.86%; in experiment [2], -0.05%; in experiment [3], -3.04%; in experiment [4], 6.86%; in experiment [5], 27.5%; in experiment [6], 4.05%. Further, the inhibition was 2.05% in [7]; 1.29% in experiment [8]; 1.16% in experiment [9]; 0.62% in [10]; 1.29% in [11]; -0.87% in experiment [12]. For the same compound, the inhibition was -1.09% in experiment [13]; 0.74% in experiment [14]; -0.01% in experiment [15]; 5.03% in [16]; 6.42% in [17]; 5.11% in experiment [18]. For the same compound, the inhibition came out at 8.28% in [19] and 4.36% in experiment [20].

Regarding `CCS(=O)(=O)c1ccc(OC)c(Nc2nccc(N(C)c3ccc4c(C)n[nH]c4c3)n2)c1`, the inhibition in experiment [1] was 3.54%; in experiment [2], -0.44%; in [3], 0.34%; in experiment [4], 6.38%; in experiment [5] it was 6.76%; in experiment [6], 6.39%. In addition, the inhibition was 4.62% in experiment [7]; 1.18% in [8]; 1.44% in experiment [9]; 0.05% in experiment [10]; 0.56% in experiment [11]; -0.02% in experiment [12]. Also, the inhibition in experiment [13] is 0.25%; in [14], 1.5%; in experiment [15] it was 1.32%; in experiment [16], 3.91%; in experiment [17] it was 23.5%; in experiment [18], -0.54%. Further, the results for the inhibition in experiment [19] and in experiment [20] were 7.47% and 2.62%, respectively.
